PubChem BioAssay AID1159580 (chemical genetic matrix, 2015)
The whole screen tested about 5,500 compounds, of which about 2,000 (36%) were called active. Not shown: some 18% with an inconclusive outcome. Cut-off read from the data, not from the text of the source: active = normalized growth mostly below about 0.91 (no sharp cut-off); inconclusive = no clear call, values can overlap the other calls; inactive = mostly above about 0.92. Some of the results follow.

Experiment: chemical genetic growth profiling, strain panel (AID 1159580);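 note: tested at 20 µM; growth read once vehicle control cultures reached saturation at 30 °C; 1 = growth at the plate median or of vehicle wells; lower values mean less growth of the strain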
Conditions: growth OD

Measured: normalized growth

CCC(=O)OCC(=O)[C@@]1(OC(=O)CC)[C@@H](C)CC2C3CCC4=CC(=O)C=C[C@]4(C)C3(F)[C@@H](O)C[C@@]21C (some centres undefined)
inactive: S. cerevisiae deletion strains, locus YJR066W, strain TOR1, active compounds read low 0.989 | S. cerevisiae deletion strains, locus YJR075W, strain HOC1, active compounds read low 0.945 | S. cerevisiae deletion strains, locus YKL009W, strain mrt4, active compounds read low 0.891 | S. cerevisiae deletion strains, locus YKL068W, active compounds read low 0.958 | S. cerevisiae deletion strains, locus YKL085W, strain MDH1 (second series), active compounds read low 0.959 | S. cerevisiae deletion strains, locus YKL085W, strain MDH1, active compounds read low 0.959 | S. cerevisiae deletion strains, locus YKL160W, strain elf1, active compounds read low 1.01 | S. cerevisiae deletion strains, locus YKR001C, strain vps1, active compounds read low 0.916 | S. cerevisiae deletion strains, locus YKR026C, strain gcn3, active compounds read low 0.997 | S. cerevisiae deletion strains, locus YKR091W, strain srl3, active compounds read low 0.997 | S. cerevisiae deletion strains, locus YLL001W, strain dnm1, active compounds read low 1.01 | S. cerevisiae deletion strains, locus YLL026W, active compounds read low 1.01 | S. cerevisiae deletion strains, locus YLL041C, strain sdh2, active compounds read low 0.994 | S. cerevisiae deletion strains, locus YLR027C, strain aat2, active compounds read low 0.999 | S. cerevisiae deletion strains, locus YLR039C, strain RIC1, active compounds read low 0.85 | S. cerevisiae deletion strains, locus YLR058C, strain SHM2, active compounds read low 0.943 | S. cerevisiae deletion strains, locus YLR102C, strain apc9, active compounds read low 0.973 | S. cerevisiae deletion strains, locus YLR113W, strain HOG1, active compounds read low 1.05 | S. cerevisiae deletion strains, locus YLR221C, strain rsa3, active compounds read low 1.01 | S. cerevisiae deletion strains, locus YLR258W, strain gsy2, active compounds read low 0.997 | S. cerevisiae deletion strains, locus YLR262C, strain YPT6 (second series), active compounds read low 1 | S. cerevisiae deletion strains, locus YLR262C, strain YPT6, active compounds read low 0.772 | S. cerevisiae deletion strains, locus YLR268W, strain sec22, active compounds read low 0.915 | S. cerevisiae deletion strains, locus YLR320W, strain mms22, active compounds read low 1.02 | S. cerevisiae deletion strains, locus YLR342W, strain FKS1, active compounds read low 1.01 | S. cerevisiae deletion strains, locus YLR357W, strain rsc2, active compounds read low 1.02 | S. cerevisiae deletion strains, locus YLR370C, strain arc18, active compounds read low 1 | S. cerevisiae deletion strains, locus YLR371W, strain rom2, active compounds read low 0.95 | S. cerevisiae deletion strains, locus YLR384C, strain iki3, active compounds read low 0.998 | S. cerevisiae deletion strains, locus YML016C, strain PPZ1, active compounds read low 0.967 | S. cerevisiae deletion strains, locus YML120C, strain ndi1, active compounds read low 0.995 | S. cerevisiae deletion strains, locus YML124C, strain tub3, active compounds read low 0.953 | S. cerevisiae deletion strains, locus YMR058W, strain fet3, active compounds read low 0.997 | S. cerevisiae deletion strains, locus YMR078C, strain ctf18, active compounds read low 0.925 | S. cerevisiae deletion strains, locus YMR125W, strain sto1, active compounds read low 0.984 | S. cerevisiae deletion strains, locus YMR129W, active compounds read low 0.99 | S. cerevisiae deletion strains, locus YMR205C, strain PFK2, active compounds read low 1.02 | S. cerevisiae deletion strains, locus YMR231W, strain pep5, active compounds read low 1.02 | S. cerevisiae deletion strains, locus YMR307W, strain GAS1, active compounds read low 0.642 | S. cerevisiae deletion strains, locus YNL067W, strain RPL9B, active compounds read low 0.994 | S. cerevisiae deletion strains, locus YNL071W, strain lat1, active compounds read low 0.998 | S. cerevisiae deletion strains, locus YNL128W, strain TEP1, active compounds read low 0.941 | S. cerevisiae deletion strains, locus YNL153C, strain GIM3, active compounds read low 0.945 | S. cerevisiae deletion strains, locus YNL183C, strain NPR1, active compounds read low 0.974 | S. cerevisiae deletion strains, locus YNL209W, strain ssb2, active compounds read low 0.994 | S. cerevisiae deletion strains, locus YNL233W, strain BNI4, active compounds read low 0.902 | S. cerevisiae deletion strains, locus YNL248C, strain rpa49, active compounds read low 0.994 | S. cerevisiae deletion strains, locus YNL250W, strain rad50, active compounds read low 0.907 | S. cerevisiae deletion strains, locus YNL271C, strain bni1, active compounds read low 0.951 | S. cerevisiae deletion strains, locus YNL298W, strain CLA4, active compounds read low 0.942 | S. cerevisiae deletion strains, locus YNL322C, strain KRE1 (second series), active compounds read low 0.982 | S. cerevisiae deletion strains, locus YNR049C, strain mso1, active compounds read low 0.999 | S. cerevisiae deletion strains, locus YNR052C, strain pop2, active compounds read low 0.955 | S. cerevisiae deletion strains, locus YOL012C, strain htz1 1.01 | S. cerevisiae deletion strains, locus YOL147C, strain pex11, active compounds read low 0.958 | S. cerevisiae deletion strains, locus YOR001W, strain rrp6, active compounds read low 0.992 | S. cerevisiae deletion strains, locus YOR061W, strain CKA2, active compounds read low 0.93 | S. cerevisiae deletion strains, locus YOR069W, strain VPS5, active compounds read low 0.973 | S. cerevisiae deletion strains, locus YOR070C, strain gyp1, active compounds read low 1 | S. cerevisiae deletion strains, locus YOR080W, strain dia2, active compounds read low 1.01 | S. cerevisiae deletion strains, locus YOR083W, strain WHI5, active compounds read low 1 | S. cerevisiae deletion strains, locus YOR106W, strain vam3, active compounds read low 0.995 | S. cerevisiae deletion strains, locus YOR136W, strain idh2, active compounds read low 0.981 | S. cerevisiae deletion strains, locus YOR144C, strain elg1, active compounds read low 0.953 | S. cerevisiae deletion strains, locus YOR231W, strain MKK1, active compounds read low 0.994 | S. cerevisiae deletion strains, locus YOR265W, strain rbl2, active compounds read low 1.01 | S. cerevisiae deletion strains, locus YOR270C, strain vph1, active compounds read low 0.887 | S. cerevisiae deletion strains, locus YOR290C, strain snf2, active compounds read low 0.981 | S. cerevisiae deletion strains, locus YOR316C, strain cot1, active compounds read low 0.961 | S. cerevisiae deletion strains, locus YPL051W, strain arl3, active compounds read low 1 | S. cerevisiae deletion strains, locus YPL055C, strain LGE1, active compounds read low 0.853 | S. cerevisiae deletion strains, locus YPL078C, strain atp4, active compounds read low 0.996 | S. cerevisiae deletion strains, locus YPL106C, strain sse1, active compounds read low 1.03 | S. cerevisiae deletion strains, locus YPL240C, strain hsp82, active compounds read low 0.997 | S. cerevisiae deletion strains, locus YPL256C, strain CLN2, active compounds read low 0.998 | S. cerevisiae deletion strains, locus YPR119W, strain clb2, active compounds read low 0.953 | S. cerevisiae deletion strains, locus YPR141C, strain kar3, active compounds read low 0.964 | S. cerevisiae deletion strains, locus YPR163C, strain tif3, active compounds read low 0.942 | S. cerevisiae deletion strains, locus YPR167C, strain met16, active compounds read low 0.936 | S. cerevisiae deletion strains, strain wtn01, active compounds read low 0.959 | S. cerevisiae strains, strain wild type, active compounds read low 0.929
active: S. cerevisiae deletion strains, locus YJR043C, strain POL32, active compounds read low 0.841 | S. cerevisiae deletion strains, locus YLR330W, strain CHS5, active compounds read low 0.898 | S. cerevisiae deletion strains, locus YLR342W, strain FKS1 (second series), active compounds read low 0.741 | S. cerevisiae deletion strains, locus YLR418C, strain cdc73, active compounds read low 0.777 | S. cerevisiae deletion strains, locus YML032C, strain rad52, active compounds read low 0.843 | S. cerevisiae deletion strains, locus YMR223W, strain ubp8, active compounds read low 0.876 | S. cerevisiae deletion strains, locus YNL307C, strain MCK1, active compounds read low 0.835 | S. cerevisiae deletion strains, locus YOR184W, strain ser1, active compounds read low 0.838
